Results on 4 compounds are retold here after PubChem BioAssay.

Active and inactive are the calls of the source.

A short description of experiment [1]: optical density shifts of acrAB sulA E. coli – strain DRC41, OD650, 48 h, E. coli filamentation inducer project, primary screen (AID 1152).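 Note: E. coli MC1000 strain DRC41 lacking acrAB efflux pump and sulA.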 Particulars: higher = more signal, called active from +8 up or from −8 down.
Experiment [2] can be described thus: probe aLefty1 binding on compound microarray – biochemical, small-molecule microarray, 635/667 nm fluorescence, primary screen (AID 1153).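 Note: score merges spot fluorescence with signal-to-noise ratio from the scanned slide images.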 Conditions: higher = more signal.
Experiment [3] is described as follows: plasmodial surface anion channel blockers, osmotic lysis – cell-based, P. falciparum Indochina, OD700, 1 h, primary screen (AID 1154). Conditions: P. falciparum Indochina infected RBC osmotic lysis, higher = more signal, called active from +8 up or from −8 down.
Experiment [4] in a line: plasmodial surface anion channel blockers, osmotic lysis – cell-based, P. falciparum Indochina, OD700, 2 h, primary screen (AID 1155).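 Note: lysis reports solute entry through the parasite surface anion channel PSAC.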 Conditions: P. falciparum Indochina infected erythrocytes, higher = more signal, called active from +8 up or from −8 down.
A short description of experiment [5]: changes in parasitized red cell lysis, either direction – P. falciparum Indochina, OD700, 3 h, PSAC antagonist project, primary screen (AID 1156). Particulars: P. falciparum-infected erythrocytes, osmotic lysis, higher = more signal, called active from +8 up or from −8 down.
Experiment [6] can be described thus: plasmodial surface anion channel blockers, osmotic lysis – cell-based, P. falciparum Indochina, OD700, 18 h, primary screen (AID 1157). Particulars: P. falciparum Indochina infected erythrocytes, osmotic lysis OD700, 18 h; higher = more signal, called active from +8 up or from −8 down.
Experiment [7] in a line: S6 kinase pathway phospho-S6 level changes – cell-based, A549, cytoblot, luminescence, serum-stimulated, primary screen (AID 1158).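 Note: serum-stimulated A549 lung adenocarcinoma cells; signal is phosphorylated S6 detected by cytoblot immunostaining with HRP secondary.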 Particulars: 5 h, higher = more signal.
Experiment [8] addresses NADPH oxidase 2 (Homo sapiens) (UniProt P04839). Nature of the experiment: compounds shifting NOX2 Amplex Red fluorescence – cell-based, HEK293-NOX2, PMA-stimulated, NOX inhibitor project, primary screen (AID 1159). Note: test concentration not given here. Conditions: 45 min, higher = more signal, called active from +8 up or from −8 down.
Experiment [9] has as its target NADPH oxidase 4 (Homo sapiens) (UniProt Q9NPH5). Nature of the experiment: compounds shifting NOX4 Amplex Red fluorescence – cell-based, HEK293-NOX4, tetracycline-induced, NOX inhibitor project, primary screen (AID 1160). Particulars: HEK293-NOX4, Amplex Red H2O2 fluorescence, 45 min; higher = more signal, called active from +8 up or from −8 down.
Experiment [10] has as its target NADPH oxidase 5 (Homo sapiens) (UniProt Q96PH1). Description: compounds shifting NOX5 Amplex Red fluorescence – cell-based, HEK293-NOX5, NOX inhibitor project, primary screen (AID 1161). Particulars: HEK293-NOX5, ionomycin, 45 min, higher = more signal.
Experiment [11] is described as follows: compound effects on lung adenocarcinoma cell viability – A549, calcein-AM fluorescence, 48 h, basal, profiling panel (AID 1162). Note: test concentration not given here. Conditions: higher = more signal.
Experiment [12] can be described thus: compound effects on differentiated 3T3-L1 adipocyte viability – cell-based, 3T3-L1 adipocytes, calcein-AM fluorescence, 48 h, basal, profiling panel (AID 1163). Note: test concentration not given here. Particulars: 3T3-L1 adipocytes viability, higher = more signal.
The nature of experiment [13]: compound effects on hepatocellular carcinoma cell viability – HepG2, calcein-AM fluorescence, 48 h, basal, profiling panel (AID 1164). Note: test concentration not given here. Particulars: higher = more signal.
Experiment [14] in a line: compound effects on multiple myeloma cell viability – MM1S, calcein-AM fluorescence, 48 h, basal, profiling panel (AID 1165). Note: test concentration not given here. Conditions: higher = more signal.
Experiment [15] in a line: calcein-AM signal in unstimulated myeloma cells – cell-based, calcein-AM fluorescence, 48 h, PK04 Diversity Set, profiling panel (AID 1166).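 Note: cells grown under basal conditions without added stimulus; test concentration not given here.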 Particulars: RPMI8226 myeloma viability, higher = more signal.
Experiment [16] is described as follows: JC-1 mitochondrial signal, unstimulated HepG2 cells – cell-based, JC-1 fluorescence, 24 h, 100 nL compound, profiling panel (AID 1167). Note: test concentration not given here. Particulars: HepG2 mitochondrial potential, higher = more signal.
Experiment [17] in a line: JC-1 mitochondrial signal, unstimulated adipocytes – cell-based, JC-1 fluorescence, 3T3-L1 adipocytes, 24 h, 100 nL compound, profiling panel (AID 1168). Note: test concentration not given here. Particulars: JC-1 mitochondrial fluorescence, higher = more signal, called active from +8 up or from −8 down.
A short description of experiment [18]: JC-1 mitochondrial signal, unstimulated myeloma cells – cell-based, JC-1 fluorescence, RPMI8226, 24 h, 100 nL compound, profiling panel (AID 1169). Note: test concentration not given here. Conditions: JC-1 mitochondrial potential fluorescence, higher = more signal.
Experiment [19] can be described thus: JC-1 mitochondrial signal, unstimulated MM1S myeloma – cell-based, JC-1 fluorescence, 24 h, 100 nL compound, profiling panel (AID 1170). Note: test concentration not given here. Particulars: MM1S mitochondrial potential, higher = more signal.
A short description of experiment [20]: resazurin metabolic signal in A549 cells – cell-based, resazurin fluorescence, 24 h, PK04 Diversity Set, profiling panel (AID 1171). Note: test concentration not given here. Particulars: A549 viability, higher = more signal, called active from +8 up or from −8 down. In general terms: Resazurin is reduced to fluorescent resorufin, in cell work by metabolically active cells.

Chain of NADPH oxidase 4 (Homo sapiens) (Q9NPH5 whole entry, looked up): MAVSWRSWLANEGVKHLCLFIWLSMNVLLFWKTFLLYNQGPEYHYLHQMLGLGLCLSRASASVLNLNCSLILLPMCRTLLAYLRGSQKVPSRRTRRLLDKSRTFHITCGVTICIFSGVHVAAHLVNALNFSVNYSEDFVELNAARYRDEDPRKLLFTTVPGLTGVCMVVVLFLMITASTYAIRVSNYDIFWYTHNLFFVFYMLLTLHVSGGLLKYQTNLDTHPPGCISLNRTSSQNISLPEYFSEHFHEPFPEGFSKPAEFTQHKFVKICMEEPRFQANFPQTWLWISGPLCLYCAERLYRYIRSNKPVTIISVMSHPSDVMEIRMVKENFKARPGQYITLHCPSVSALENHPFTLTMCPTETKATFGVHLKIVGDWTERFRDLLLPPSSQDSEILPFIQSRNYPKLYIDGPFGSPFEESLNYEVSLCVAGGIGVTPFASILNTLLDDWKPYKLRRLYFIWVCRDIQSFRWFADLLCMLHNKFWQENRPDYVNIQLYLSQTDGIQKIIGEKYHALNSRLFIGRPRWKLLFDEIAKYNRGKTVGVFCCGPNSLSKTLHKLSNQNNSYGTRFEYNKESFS
Chain of NADPH oxidase 2 (Homo sapiens) (P04839 whole entry, looked up): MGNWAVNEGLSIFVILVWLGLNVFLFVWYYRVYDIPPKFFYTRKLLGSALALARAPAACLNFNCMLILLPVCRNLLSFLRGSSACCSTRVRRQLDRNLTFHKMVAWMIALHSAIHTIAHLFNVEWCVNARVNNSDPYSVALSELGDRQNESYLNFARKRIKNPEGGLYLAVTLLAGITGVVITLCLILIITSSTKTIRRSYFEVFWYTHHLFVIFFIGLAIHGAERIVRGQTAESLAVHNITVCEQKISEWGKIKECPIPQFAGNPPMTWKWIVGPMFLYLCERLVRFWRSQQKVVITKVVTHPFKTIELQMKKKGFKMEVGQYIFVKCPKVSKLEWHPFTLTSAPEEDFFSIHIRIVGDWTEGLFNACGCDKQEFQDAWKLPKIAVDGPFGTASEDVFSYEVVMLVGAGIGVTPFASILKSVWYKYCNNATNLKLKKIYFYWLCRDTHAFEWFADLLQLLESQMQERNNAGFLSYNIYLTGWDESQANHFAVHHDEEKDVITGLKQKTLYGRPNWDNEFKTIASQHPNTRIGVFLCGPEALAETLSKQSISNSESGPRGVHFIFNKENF
Chain of NADPH oxidase 5 (Homo sapiens) (Q96PH1 whole entry, looked up): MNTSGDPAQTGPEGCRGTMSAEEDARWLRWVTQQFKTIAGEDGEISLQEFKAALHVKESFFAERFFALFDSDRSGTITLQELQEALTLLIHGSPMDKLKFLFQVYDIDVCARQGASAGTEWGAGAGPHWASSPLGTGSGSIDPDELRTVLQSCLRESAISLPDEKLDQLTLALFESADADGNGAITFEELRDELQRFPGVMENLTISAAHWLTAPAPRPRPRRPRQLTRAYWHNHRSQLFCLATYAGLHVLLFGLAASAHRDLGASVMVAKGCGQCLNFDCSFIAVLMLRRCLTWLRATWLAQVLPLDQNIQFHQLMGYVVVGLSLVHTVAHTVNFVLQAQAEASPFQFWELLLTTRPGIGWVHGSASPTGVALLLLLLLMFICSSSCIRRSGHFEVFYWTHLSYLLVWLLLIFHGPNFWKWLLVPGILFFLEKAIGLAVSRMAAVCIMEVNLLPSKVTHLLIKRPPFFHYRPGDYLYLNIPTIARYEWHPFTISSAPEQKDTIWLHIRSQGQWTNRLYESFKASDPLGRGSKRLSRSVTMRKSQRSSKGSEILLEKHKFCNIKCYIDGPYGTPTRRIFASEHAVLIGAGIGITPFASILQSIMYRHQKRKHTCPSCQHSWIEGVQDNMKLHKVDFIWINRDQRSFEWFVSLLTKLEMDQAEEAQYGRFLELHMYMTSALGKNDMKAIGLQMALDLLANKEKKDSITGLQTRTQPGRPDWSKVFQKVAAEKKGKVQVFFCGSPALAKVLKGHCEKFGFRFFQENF

On to `O=C(NCc1ccc(F)cc1)[C@H]1C[C@H]2C(=O)NCC(=O)N2[C@H]1c1ccc(O)cc1`, for which the z-score in experiment [1] was 0.357 (inactive); in experiment [3], 1.11 (inactive); in experiment [4], 0.285 (inactive); in experiment [5], -2.04 (inactive); in experiment [6], 0.4 (inactive); in experiment [7] it was -0.337. The z-score in [8] is 0.992 (inactive); in experiment [9], 0.558 (inactive); in experiment [10] it was 0.693; in [11], 0.139; in experiment [12], -0.218; in experiment [13] it was -0.457. The z-score was -1.49 in [14]; 0.461 in experiment [15]; 0.679 in [16]; -0.276 (inactive) in experiment [17]; 0.683 in [18]; 0.318 in experiment [19]. Moreover, the z-score in experiment [20] is 0.54 (inactive). In [2], this compound had a composite z-score of 0.239.

On to `O=C(NCCN1CCOCC1)[C@@H]1c2ccccc2C(=O)N(C2Cc3ccccc3C2)[C@H]1c1ccc(CO)cc1`, for which the z-score was 2.03 (inactive) in experiment [1]; 3.11 (inactive) in experiment [3]; -0.0966 (inactive) in [4]; -0.056 (inactive) in experiment [5]; 0.0832 (inactive) in experiment [6]; 1.31 in experiment [7]. Moreover, the z-score is 0.182 (inactive) in experiment [8]; 0.855 (inactive) in experiment [9]; -0.0278 in experiment [10]; 2.31 in experiment [11]; 1.58 in experiment [12]; 2.01 in [13]. Besides, the z-score was 0.578 in experiment [14]; 1.35 in experiment [15]; 4.03 in experiment [16]; 0.894 (inactive) in experiment [17]; -0.647 in experiment [18]; 0.291 in experiment [19]. Besides, the z-score in experiment [20] was 0.326 (inactive). The compound also returned a composite z-score in experiment [2] of -0.0292.

`C=CCNC(=O)[C@H]1[C@@H]2C(=O)O[C@@H](c3ccccc3)[C@@H](c3ccccc3)N2[C@@H](c2ccccc2OCCO)[C@]12C(=O)N(C(=O)OCCOC)c1ccc(C#CC3(O)CCCCCC3)cc12`: the z-score in experiment [1] was 1.49 (inactive); in experiment [3], 1.58 (inactive); in experiment [4], 0.166 (inactive); in [5], -0.236 (inactive); in experiment [6], -1.57 (inactive); in [7], 2.01. The z-score in [8] was 1.52 (inactive); in experiment [9], 1.07 (inactive); in experiment [10], 0.729; in experiment [11], -0.293; in [12] it was 0.905; in experiment [13], -0.0307. The z-score in experiment [14] is -3.15; in experiment [15], -4.56; in [16], -0.341; in [17], 1.18 (inactive); in experiment [18], -1.14; in [19] it was -1.7. Besides, in experiment [20], the z-score is -2.4 (inactive). Further, the composite z-score in [2] came out at 0.25.

For the compound `CC(C)C[C@@H]1NC(=O)[C@@H]2C[C@H](C(=O)NCCCCCCN)[C@H](c3cccc(OCCO)c3)N2C1=O`, the z-score in experiment [1] was 0.831 (inactive); in experiment [3] it was 3.69 (inactive); in experiment [4] it was 0.73 (inactive); in [5], 3.36 (inactive); in experiment [6], 0.227 (inactive); in experiment [7] it was -0.256. Besides, the z-score was 2.24 (inactive) in experiment [8]; 1.36 (inactive) in experiment [9]; 1.99 in [10]; -0.038 in [11]; 0.971 in [12]; -0.822 in experiment [13]. Further, the z-score in experiment [14] is 0.206; in [15], -0.703; in experiment [16], -0.39; in [17] it was 0.433 (inactive); in experiment [18], -0.84; in experiment [19], 0.519. Besides, the z-score in experiment [20] is -0.862 (inactive). For the same compound, the composite z-score in [2] amounted to 0.393.
